Reference: PubChem BioAssay (NCI)
This is part of a sample that, as a whole, favours compounds with a hit. Of some 83,000 tested, about 20% had one in any assay.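 Compound tested at a single concentration for 48 hours in 96-well plates; a percent growth value below 10 was scored as active.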 The source made the active and inactive calls.

Assays:
Assay in all cases: NCI-60 one-dose screen, 48 h (100 = growth as untreated, 0 = no growth, -100 = all killed)
Details in all cases: 10 µM
SK-MEL-2 melanoma = test system: SK-MEL-2 melanoma
EKVX NSCLC = test system: EKVX NSCLC
SN12C renal = test system: SN12C renal
TK-10 renal = test system: TK-10 renal
ACHN renal = test system: ACHN renal
CAKI-1 renal = test system: CAKI-1 renal
CCRF-CEM leukemia = test system: CCRF-CEM leukemia
MOLT-4 leukemia = test system: MOLT-4 leukemia
UO-31 renal = test system: UO-31 renal
A498 renal = test system: A498 renal

Measured: growth

CC(C)C1=C(O)C2=C(C(=O)C1=O)[C@@]1(C)CCCC(C)(C)[C@@H]1CC2
inactive: SK-MEL-2 melanoma 97.7% | EKVX NSCLC 67.1% | SN12C renal 81% | TK-10 renal 81.5% | ACHN renal 59.6% | CAKI-1 renal 15% | CCRF-CEM leukemia 41.5% | MOLT-4 leukemia 44.2%

CCCCCCCCCCCC[n+]1c(C)cc(N)c2ccccc21
inactive: EKVX NSCLC 14.5% | ACHN renal 12% | CAKI-1 renal 25.7%
active: SK-MEL-2 melanoma -52.1% | SN12C renal 7.94% | TK-10 renal 7.85% | CCRF-CEM leukemia 9.62% | MOLT-4 leukemia -24.1%

c1ccc2c(c1)Cc1ccccc1N2CCN1CCCCC1
inactive: SK-MEL-2 melanoma 97% | EKVX NSCLC 101% | UO-31 renal 83.8% | TK-10 renal 104% | ACHN renal 89.6% | CAKI-1 renal 90.7% | A498 renal 107% | CCRF-CEM leukemia 98.7% | MOLT-4 leukemia 83.3%

COc1ccc2c(c1)C(=O)/C(=C/c1ccc([N+](=O)[O-])o1)O2
active: SK-MEL-2 melanoma -68.7% | SN12C renal -30.4% | UO-31 renal -91.9% | TK-10 renal -93.1% | ACHN renal -80.9% | CAKI-1 renal -69.8% | A498 renal -50.5% | CCRF-CEM leukemia 3.49% | MOLT-4 leukemia -37.2%

COc1ccc(Nc2cnc3cc(NS(=O)(=O)c4ccc(C)cc4)ccc3n2)cc1
inactive: SK-MEL-2 melanoma 65.5% | SN12C renal 85.9% | UO-31 renal 59.3% | TK-10 renal 94.7% | ACHN renal 90.3% | CAKI-1 renal 61.5% | A498 renal 77.9% | CCRF-CEM leukemia 90% | MOLT-4 leukemia 57.5%

O=C1c2c(c(=O)[nH]c3ccccc23)CCN1Cc1ccccc1
inactive: SK-MEL-2 melanoma 127% | EKVX NSCLC 92.4% | SN12C renal 97.4% | TK-10 renal 119% | ACHN renal 91.8% | A498 renal 110% | CCRF-CEM leukemia 100% | MOLT-4 leukemia 105%

COc1ccc(N=Nc2cc(OC)c(OC)c(OC)c2)cc1
inactive: SK-MEL-2 melanoma 74.1% | EKVX NSCLC 77.3% | UO-31 renal 58.6% | TK-10 renal 84.7% | ACHN renal 80.2% | CAKI-1 renal 70.2% | A498 renal 73.5% | CCRF-CEM leukemia 65.6% | MOLT-4 leukemia 78%

COc1cccc2ccc(CC(O)(c3ccccc3)c3ccccc3)nc12
inactive: SK-MEL-2 melanoma 85.1% | SN12C renal 93.8% | UO-31 renal 59.8% | TK-10 renal 128% | ACHN renal 84.3% | CAKI-1 renal 87.2% | A498 renal 102% | CCRF-CEM leukemia 95.7% | MOLT-4 leukemia 88.6%

Cc1ccc(N=Nc2ccccc2)cc1
inactive: SK-MEL-2 melanoma 97.6% | EKVX NSCLC 94.8% | UO-31 renal 94.8% | TK-10 renal 95.1% | ACHN renal 107% | CAKI-1 renal 96.4% | A498 renal 104% | CCRF-CEM leukemia 99% | MOLT-4 leukemia 95.5%

COc1cccc(N=Nc2cccc(OC)c2)c1
inactive: SK-MEL-2 melanoma 94.4% | EKVX NSCLC 83.5% | UO-31 renal 88.2% | TK-10 renal 95.9% | ACHN renal 93% | CAKI-1 renal 94.2% | A498 renal 86.4% | CCRF-CEM leukemia 90.8% | MOLT-4 leukemia 79.5%

COc1ccc2c(c1)C(=O)/C(=C/c1ncc([N+](=O)[O-])n1C)O2
active: SK-MEL-2 melanoma -52.1% | SN12C renal -11.5% | UO-31 renal -46.4% | TK-10 renal -37.9% | ACHN renal 9.55% | CAKI-1 renal -21.6% | A498 renal -35.5% | MOLT-4 leukemia -5.94%
inactive: CCRF-CEM leukemia 95.1%

NS(=O)(=O)c1ccc(Br)cc1
inactive: SK-MEL-2 melanoma 101% | EKVX NSCLC 90.3% | UO-31 renal 97.1% | TK-10 renal 90.4% | ACHN renal 107% | CAKI-1 renal 95.3% | A498 renal 115% | CCRF-CEM leukemia 104% | MOLT-4 leukemia 92.7%

C#CC(C)(O)[C@@H]1C[C@H](CC(=O)O)C1(C)C (some centres undefined)
inactive: SK-MEL-2 melanoma 108% | SN12C renal 108% | UO-31 renal 87.1% | TK-10 renal 114% | ACHN renal 110% | CAKI-1 renal 96% | A498 renal 110% | CCRF-CEM leukemia 137% | MOLT-4 leukemia 114%

COc1ccc(/C=c2\sc3n(c2=O)C(c2cc(OC)c(OC)c(OC)c2)C=C(c2ccc(OC)c(OC)c2)N=3)cc1OC (centres undefined)
inactive: SK-MEL-2 melanoma 106% | EKVX NSCLC 101% | SN12C renal 93.9% | TK-10 renal 105% | CAKI-1 renal 105% | A498 renal 94.5% | CCRF-CEM leukemia 64.4% | MOLT-4 leukemia 79.5%

CC(=O)Nc1cc2c(cc1Cl)Cc1cc(Cl)ccc1-2
inactive: SK-MEL-2 melanoma 103% | EKVX NSCLC 12% | UO-31 renal 65.4% | TK-10 renal 86.4% | ACHN renal 88.2% | CAKI-1 renal 75.6% | MOLT-4 leukemia 103%
